Results reported in PubChem BioAssay.
Activity calls are given as the source filed them.

Assays:
Albumin (Bos taurus) = Albumin (Bos taurus) (UniProt P02769); assay: bovine serum albumin binders on microarray, profiling panel, artefact control for SMM control protein annotation, biochemical, small-molecule microarray, Alexa647 label, 635/667 nm fluorescence (AID 1118); details: BSA-A647 binding, fluorescence 635 nm, higher = more signal;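 further: score merges 667 nm emission intensity and signal-to-noise per printed compound spot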
[1] = small-molecule microarray binders of probe aXIP, primary screen, biochemical, NeuroSMM set, 635/667 nm fluorescence (AID 1119); details: higher = more signal, called active from +8 up or from −8 down;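 further: probe is the protein aXip251-270 applied at 1 µg/mL to compound-printed slides; binding of probe to printed compounds measured as 667 nm fluorescence plus signal to noise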
[2] = small-molecule binders of probe aNOTCH3, primary screen, biochemical, small-molecule microarray, 635/667 nm fluorescence (AID 1120); details: higher = more signal;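 further: probe is a biotin-tagged antibody raised against NOTCH3 rather than NOTCH3 protein; score merges spot fluorescence near 667 nm with spot signal to noise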
[3] = small-molecule binders of probe aNOTCH2, primary screen, biochemical, small-molecule microarray, 635/667 nm fluorescence (AID 1121); details: higher = more signal;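 further: score merges feature fluorescence read at 667 nm with its signal to noise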
[4] = target: Carbonic anhydrase 2 (Homo sapiens) (UniProt P00918); assay: CAII small-molecule binders, profiling panel, biochemical, small-molecule microarray, Alexa647-labelled CAII (AID 1122); details: CAII-A647 binding fluorescence, higher = more signal
[5] = COS7 lysate on small-molecule microarray, probe aHis, 635 nm (AID 1123); details: COS7 cell lysate, fluorescence, higher = more signal;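 further: z-score combines 667nm fluorescence intensity with signal-to-noise per printed compound spot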
[6] = compound binding in COS7 lysate, probe aLAP1, primary screen, cell lysate, small-molecule microarray (AID 1124); details: probe aLAP1, fluorescence, higher = more signal;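 further: lysate comes from COS7 cells expressing LAP1 and is applied at 0.3 µg/mL; score merges spot fluorescence near 667 nm with signal-to-noise over triplicate slides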
Sam68 (KHDRBS1) = assay: Sam68 small-molecule binders, primary screen, biochemical, small-molecule microarray, 635 nm fluorescence (AID 1125); details: small-molecule microarray binding, higher = more signal;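 further: score merges 667 nm channel intensity with signal to noise over triplicate slides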
[7] = tested on: Chordin-like protein 2 (CHRDL2); assay: CHRDL2 small-molecule binders, primary screen, biochemical, small-molecule microarray, 635 nm fluorescence (AID 1126); details: small-molecule microarray binding, fluorescence 635 nm; higher = more signal;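 further: printed compound slides probed with Chrdl2 protein at 4 µg/mL for 1 h at 4 C; score merges 667 nm emission intensity with signal to noise over three replicate slides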
[8] = target: Concanavalin-A (Canavalia ensiformis) (UniProt P02866); assay: ConA small-molecule binders, primary screen, artefact control for SMM control protein annotation, biochemical, small-molecule microarray, Alexa647 label, 635 nm (AID 1127); details: ConA-A647 binding fluorescence, higher = more signal;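 further: z combines 667 nm emission intensity with signal-to-noise across three replicate slides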
[9] = anti-His antibody binders, primary screen, artefact control for SMM control protein annotation, biochemical, small-molecule microarray, 635 nm fluorescence (AID 1128); details: anti-His Alexa647 antibody binding, higher = more signal;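 further: score merges feature fluorescence with signal-to-noise for each printed compound spot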
[10] = tested on: Human papillomavirus type 1a E7 protein (residues 1-88); assay: HPV1a E7 small-molecule binders, primary screen, biochemical, small-molecule microarray, residues 1-88, 635 nm (AID 1129); details: small-molecule microarray binding, fluorescence 635 nm; higher = more signal
[11] = target: Focal adhesion kinase 1 (Homo sapiens) (UniProt Q05397); assay: small-molecule microarray binders of FAK, primary screen, biochemical, 635/667 nm fluorescence, BSA, DTT (AID 1130); details: PTK2 binding, 635 nm fluorescence, higher = more signal;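 further: composite of spot emission at 667 nm and signal to noise over triplicate slides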
[12] = tested on: Fibrinogen (Alexa647-labelled); assay: fibrinogen binders on compound microarrays, profiling panel, artefact control for SMM control-protein annotation, biochemical, small-molecule microarray, 635/667 nm fluorescence (AID 1131); details: fibrinogen-A647 binding fluorescence, higher = more signal;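 further: z-score merges 667 nm fluorescence with per-spot signal-to-noise over triplicate slides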
[13] = target: Follistatin (Homo sapiens) (UniProt P19883); assay: follistatin binders on small-molecule microarrays, primary screen, biochemical, small-molecule microarray, 635/667 nm fluorescence (AID 1132); details: FST binding, 635 nm fluorescence, higher = more signal
[14] = target: Fibroblast growth factor 2 (Homo sapiens) (UniProt P09038); assay: FGF2 binders on small-molecule microarrays, primary screen, biochemical, small-molecule microarray, 635/667 nm fluorescence (AID 1133); details: small-molecule microarray binding, FGF2, fluorescence 635/667; higher = more signal
[15] = mitochondrial membrane potential change in A549 cells, profiling panel, cell-based, JC-1 fluorescence, basal, 24 h, 100 nL (AID 1138); details: higher = more signal;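 further: A549 lung adenocarcinoma cells under basal conditions with no added stimulus; test concentration not given here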
Lefty1 = Lefty1 binders on small-molecule microarrays, primary screen, biochemical, small-molecule microarray, 635/667 nm fluorescence (AID 1139); details: small-molecule microarray binding, fluorescence 635/667; higher = more signal
[16] = tested on: wheat germ agglutinin (Triticum aestivum), Alexa647-labelled; assay: wheat germ agglutinin binders on compound microarrays, profiling panel, artefact control for SMM control-protein annotation, biochemical, small-molecule microarray, 635/667 nm fluorescence (AID 1140); details: WGA-A647 binding, 635 nm fluorescence, higher = more signal;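 further: score merges 667 nm feature emission with signal to noise over triplicate slides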
[17] = target: Luciferin 4-monooxygenase (Photinus pyralis) (UniProt P08659); assay: firefly luciferase enzyme inhibitors, primary screen, biochemical, luminescence, purified enzyme, 2006 set (AID 1141); details: SteadyGlo luminescence, 30 min, higher = more signal, called active from +8 up or from −8 down;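 further: cell-free assay with purified firefly luciferase at 100 ng per well in PBS; test concentration not given here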
Chain of Luciferin 4-monooxygenase (Photinus pyralis) (P08659 whole entry, looked up): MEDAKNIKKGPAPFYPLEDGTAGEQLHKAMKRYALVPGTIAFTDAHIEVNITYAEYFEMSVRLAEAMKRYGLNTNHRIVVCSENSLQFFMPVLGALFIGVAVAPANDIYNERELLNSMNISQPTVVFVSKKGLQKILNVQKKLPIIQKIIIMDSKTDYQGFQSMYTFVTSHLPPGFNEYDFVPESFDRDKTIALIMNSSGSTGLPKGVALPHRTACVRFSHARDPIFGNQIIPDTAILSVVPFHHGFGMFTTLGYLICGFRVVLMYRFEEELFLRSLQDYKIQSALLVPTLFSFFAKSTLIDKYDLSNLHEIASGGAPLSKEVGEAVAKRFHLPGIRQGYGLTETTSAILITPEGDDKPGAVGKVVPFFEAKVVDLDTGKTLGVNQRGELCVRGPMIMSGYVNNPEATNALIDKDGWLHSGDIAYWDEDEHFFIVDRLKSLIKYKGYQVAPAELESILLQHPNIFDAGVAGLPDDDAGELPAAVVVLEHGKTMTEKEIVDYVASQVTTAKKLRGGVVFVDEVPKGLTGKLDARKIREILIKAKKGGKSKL

Chain of Concanavalin-A (Canavalia ensiformis) (P02866 whole entry, looked up): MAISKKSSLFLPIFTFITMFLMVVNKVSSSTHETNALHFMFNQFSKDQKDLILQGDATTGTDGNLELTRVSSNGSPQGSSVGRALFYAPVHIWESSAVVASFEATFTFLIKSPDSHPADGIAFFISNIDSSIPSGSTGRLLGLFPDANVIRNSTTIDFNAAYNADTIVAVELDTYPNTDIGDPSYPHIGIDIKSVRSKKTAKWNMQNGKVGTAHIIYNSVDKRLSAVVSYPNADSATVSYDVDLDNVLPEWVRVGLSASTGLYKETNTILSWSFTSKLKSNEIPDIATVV
Chain of Follistatin (Homo sapiens) (P19883 whole entry, looked up): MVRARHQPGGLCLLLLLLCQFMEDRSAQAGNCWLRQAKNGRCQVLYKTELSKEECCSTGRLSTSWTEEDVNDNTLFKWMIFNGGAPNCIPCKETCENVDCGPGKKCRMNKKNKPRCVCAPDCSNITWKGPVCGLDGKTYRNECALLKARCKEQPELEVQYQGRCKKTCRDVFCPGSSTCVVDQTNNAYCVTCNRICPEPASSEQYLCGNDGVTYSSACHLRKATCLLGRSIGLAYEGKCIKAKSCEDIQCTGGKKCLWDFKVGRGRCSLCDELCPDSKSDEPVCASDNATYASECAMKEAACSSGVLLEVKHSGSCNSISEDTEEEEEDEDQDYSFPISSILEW
Chain of Albumin (Bos taurus) (P02769 whole entry, looked up): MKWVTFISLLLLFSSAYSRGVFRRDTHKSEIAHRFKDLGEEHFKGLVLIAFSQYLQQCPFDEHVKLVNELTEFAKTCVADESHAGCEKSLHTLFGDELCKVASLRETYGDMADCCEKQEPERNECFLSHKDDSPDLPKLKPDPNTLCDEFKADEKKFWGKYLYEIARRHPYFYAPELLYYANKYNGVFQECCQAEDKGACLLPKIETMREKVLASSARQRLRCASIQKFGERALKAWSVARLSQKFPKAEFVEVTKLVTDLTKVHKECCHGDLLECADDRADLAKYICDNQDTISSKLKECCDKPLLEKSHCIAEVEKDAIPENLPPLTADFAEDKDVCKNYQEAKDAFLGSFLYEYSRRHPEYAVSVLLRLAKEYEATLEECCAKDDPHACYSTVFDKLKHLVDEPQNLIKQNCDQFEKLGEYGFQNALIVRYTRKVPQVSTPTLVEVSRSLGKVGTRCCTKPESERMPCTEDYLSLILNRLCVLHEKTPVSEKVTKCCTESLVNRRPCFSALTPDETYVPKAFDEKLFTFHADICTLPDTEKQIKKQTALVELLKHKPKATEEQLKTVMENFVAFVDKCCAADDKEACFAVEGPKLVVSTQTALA
Chain of Fibroblast growth factor 2 (Homo sapiens) (P09038 whole entry, looked up): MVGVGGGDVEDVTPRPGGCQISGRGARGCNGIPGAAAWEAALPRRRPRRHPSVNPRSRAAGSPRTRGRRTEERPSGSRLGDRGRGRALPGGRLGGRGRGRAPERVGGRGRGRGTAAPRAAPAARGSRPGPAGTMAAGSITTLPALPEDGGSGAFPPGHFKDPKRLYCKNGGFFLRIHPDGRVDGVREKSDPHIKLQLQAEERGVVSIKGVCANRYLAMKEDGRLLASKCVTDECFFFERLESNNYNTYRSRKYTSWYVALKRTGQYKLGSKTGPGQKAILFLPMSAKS
Chain of Focal adhesion kinase 1 (Homo sapiens) (Q05397 whole entry, looked up): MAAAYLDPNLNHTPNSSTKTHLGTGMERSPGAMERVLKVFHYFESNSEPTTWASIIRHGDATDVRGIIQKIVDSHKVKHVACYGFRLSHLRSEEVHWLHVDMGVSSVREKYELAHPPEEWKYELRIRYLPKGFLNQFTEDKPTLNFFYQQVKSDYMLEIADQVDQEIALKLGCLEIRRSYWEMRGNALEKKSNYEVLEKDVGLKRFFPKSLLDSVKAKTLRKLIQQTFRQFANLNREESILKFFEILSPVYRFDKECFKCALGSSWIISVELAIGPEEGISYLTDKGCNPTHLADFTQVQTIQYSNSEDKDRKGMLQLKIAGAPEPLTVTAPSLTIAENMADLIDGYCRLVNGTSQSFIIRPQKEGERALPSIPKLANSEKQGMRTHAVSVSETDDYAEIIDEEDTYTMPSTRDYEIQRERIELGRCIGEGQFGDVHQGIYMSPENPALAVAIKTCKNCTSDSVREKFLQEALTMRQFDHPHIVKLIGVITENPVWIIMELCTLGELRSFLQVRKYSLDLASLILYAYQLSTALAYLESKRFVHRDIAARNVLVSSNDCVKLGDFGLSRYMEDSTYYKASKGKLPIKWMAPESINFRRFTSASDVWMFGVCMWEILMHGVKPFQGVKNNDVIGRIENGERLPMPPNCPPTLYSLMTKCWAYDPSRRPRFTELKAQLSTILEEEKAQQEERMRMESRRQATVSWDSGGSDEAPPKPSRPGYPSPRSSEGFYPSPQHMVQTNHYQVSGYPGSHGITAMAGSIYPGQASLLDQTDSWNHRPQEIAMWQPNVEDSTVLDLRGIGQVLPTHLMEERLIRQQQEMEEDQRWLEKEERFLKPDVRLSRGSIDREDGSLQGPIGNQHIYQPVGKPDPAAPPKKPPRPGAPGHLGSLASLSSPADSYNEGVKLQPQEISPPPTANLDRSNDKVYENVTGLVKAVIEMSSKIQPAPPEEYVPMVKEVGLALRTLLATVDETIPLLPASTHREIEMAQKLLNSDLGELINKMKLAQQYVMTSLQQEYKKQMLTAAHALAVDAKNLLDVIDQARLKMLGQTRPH

SMILES | composite z-score (Albumin (Bos taurus)) | composite Z-score [1] | composite z-score [2] | composite z-score [3] | composite z-score [4] | composite z-score [5] | composite z-score [6] | composite z-score (Sam68 (KHDRBS1)) | composite z-score [7] | composite z-score [8] | composite z-score [9] | composite z-score [10] | composite z-score [11] | composite z-score [12] | composite z-score [13] | composite z-score [14] | z-score [15] | composite z-score (Lefty1) | composite z-score [16] | z-score [17]
CCOC(=O)[C@H](Cc1ccccc1)NC(=O)CCC1CC(OC(=O)NCc2cccc3ccccc23)CC2(CCCC(COC(=O)NCc3ccccc3)O2)O1 (stereo not given in full) | 0.561 | -0.0662 (inactive) | -0.0204 | -0.155 | 0.452 | 1.06 | -0.398 | 0.712 | 0.0223 | 0.649 | -0.198 | 0.3 | 0.172 | 0.0039 | 0.449 | 0.348 | -0.133 | 0.401 | -0.0623 | 0.877 (inactive)
COCOc1ccc(Br)cc1C(=O)[C@@H]1O[C@H]1c1cccc(OC)c1 | 0.591 | 0.374 (inactive) | -0.122 | -0.108 | 0.041 | 0.696 | 0.0365 | -0.395 | 0.589 | -1.26 | -0.183 | 0.513 | 0.0147 | 0.488 | 0.339 | -0.0753 | 1.1 | 0.346 | 0.432 | -0.54 (inactive)
CC(C)=CCCC(C)=CCON=C1C[C@@H](O)[C@@H](O)[C@@H]2[C@@H]3C(=O)N(Cc4ccccc4)C(=O)[C@@H]3CC[C@H]12 | 0.188 | 0.4 (inactive) | 0.0493 | -0.175 | 0.754 | 1.26 | 0.146 | 1.29 | 0.955 | 0.541 | 0.267 | 1.2 | 0.171 | 0.476 | 0.669 | 0.736 | -0.566 | 0.751 | 0.283 | 0.71 (inactive)
Cc1cc2c(nc1C)CCCCN2CC(C)ON=C1[C@H]2CCn3c(=O)n(-c4ccccc4)c(=O)n3[C@H]2[C@H](O)[C@@H]2O[C@H]12 (stereo not given in full) | 0.762 | -0.343 (inactive) | 0.0562 | -0.117 | 0.435 | 0.812 | 0.0072 | 0.573 | 0.373 | -0.765 | 0.761 | -0.0951 | -0.0065 | 0.7 | 0.7 | 0.875 | -0.196 | 1.31 | 1 | -0.661 (inactive)
C[C@H]1Cc2c(COc3ccccc3)nc3c(c2CO1)CN(CCOc1ccccc1)CC3 | -0.16 | -0.711 (inactive) | 0.0282 | -0.0746 | 0.635 | 1.14 | 0.282 | 1.32 | 0.522 | 1.08 | 1.07 | 0.804 | 0.673 | 0.702 | 1.18 | 0.537 | 4.09 | 1.13 | 0.346 | -1.19 (inactive)
CO[C@H]1COC(=O)CC=C[C@@H](C)[C@H](NS(=O)(=O)c2ccc(C)cc2)COC(=O)CCC[C@@H]1C | -0.48 | -0.483 (inactive) | -0.0711 | -0.11 | -0.312 | -0.42 | 0.303 | 0.515 | 1.23 | -0.0177 | 0.167 | -0.21 | 0.193 | 0.19 | 0.785 | 0.579 | -1.07 | 0.962 | -0.0807 | 1.03 (inactive)
